Screening results: PubChem, SRMLSC
Shown are actives, neighbours in structure and some others; about 6.5% of the full set was active somewhere.
MK inhibit – inhibitors of Streptococcus pneumoniae mevalonate kinase | purified MK, PK/LDH-coupled NADH absorbance 340 nm | inhibition, % at 10 µM | 65,000 tested, 0.48% active;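 active = ranked among the strongest by inhibition in the single 10 µM screen, a fixed top-ranked set picked for dose follow-up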
Autofluor 339 – intrinsic fluorescence of library compounds, ex339/em460 – biochemical, MLSMR library, data from DPM-DC assay, artefact control, profiling panel | fluorescence fold increase at 10 µM | 65,000 tested, 5.5% active | compound autofluorescence, ex339/em460 nm, NADH buffer; active compounds read high; 1 = no-compound wells, NADH background;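 active = at 10 µM, mean starting fluorescence two-fold or more over control wells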;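 also: signal is the first read of a kinetic run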
A340 absorber – compound absorbs light at 340 nm. compound absorbance at 340 nm, fold over control. fold change at 10 µM. 65,000 tested, under 10 active. AID 708;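 active = at 10 µM dose, initial 340 nm absorbance at least 2 fold that of control wells; inactive = change under 2 fold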;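 also: initial absorbance extrapolated from kinetic A340 decline of NADH oxidation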
PMK inhibit – inhibitors of Streptococcus pneumoniae phosphomevalonate kinase; 65,000 tested, 0.49% active; inhibition, % at 10 µM; purified PMK, PK/LDH-coupled NADH absorbance 340 nm;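 active = top-ranked compounds by inhibition in the single 10 µM screen, taking a fixed number of the strongest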
NADH enzymes – inhibitors of enzymes used to reach an NAD/NADH endpoint; 65,000 tested, 0.02% active; coupled PK/LDH NADH assays, four targets; IC50, µM (doses to about 10 µM);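 active = single-dose screening hits from any of four coupled enzyme assays that gave an IC50 when retested across doses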;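 also: the DPM-DC format reads NADH fluorescence rather than 340 nm absorbance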
Spn DPM-DC inh – blocks S. pneumoniae diphosphomevalonate decarboxylase; 65,000 tested, 0.49% active; calls only at 10 µM; AID 556; purified DPM-DC, PK/LDH coupled NADH fluorescence;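 active = the 320 compounds with the highest percent inhibition in the single-dose primary screen, excluding strongly autofluorescent ones, cut at about 32% in these data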;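 also: kinetic rate of NADH fluorescence loss reporting ADP formed by the decarboxylase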
Of the large screens only hits and unclear results are named; the others gave an inactive call.

CCc1ccc2[nH]c(=O)c(CN(CCN(CC)CC)C(=O)NC3CCCCC3)cc2c1	none
Cc1ccc(CNc2oc(-c3ccco3)nc2C#N)cc1	Autofluor 339 2.1 (not shown: Spn DPM-DC inh)
O=C(c1cccc(Cl)c1)N1CCN(Cc2ccccc2F)CC1	none
Cc1ccc(-c2nc3ccccc3[nH]2)s1	Autofluor 339 2.5 (not shown: Spn DPM-DC inh)
Cc1ccc(CNC(=O)c2cn(C3CCCC3)c(=O)c3c2c2ccccc2n3C)o1	Autofluor 339 2.1 (not shown: Spn DPM-DC inh)
O=C(NCc1ccco1)C1(S(=O)(=O)c2ccc(Cl)cc2)CC1	none
N#Cc1c2n(c(=S)n(-c3ccccn3)c1=O)CCCCC2	none
Cc1nc(SCC(=O)c2ccccc2)c(C#N)c(-c2ccco2)c1C(=O)NCc1ccco1	none
CCN1c2ccccc2-c2nc3ccccc3n2C1c1cccnc1 (stereo unspecified)	Autofluor 339 3.8 (not shown: Spn DPM-DC inh)
O=C(NC1CC2CCCC(C1)N2Cc1ccco1)NC12CC3CC(CC(C3)C1)C2 (stereo unspecified)	none
COc1ccc(-c2cc(=O)oc3c(C)c(O)c(CN(C)C)cc23)cc1	Autofluor 339 2.4
COC(=O)c1ccc(C(=O)OC)c(NC(=O)c2oc(C)nc2C)c1	none
c1nc(NCC2CCCO2)c2[nH]cnc2n1 (stereo unspecified)	none
CCN(CC)CCCNC(=O)c1ccccc1C	none
Cn1c(=O)c2c(nc(CN3CCN(c4ccc(F)cc4)CC3)n2Cc2ccccc2F)n(C)c1=O	none
CCCCCCOC(=O)C(C#N)c1nc2ccccc2nc1N1CCCCC1 (stereo unspecified)	none
CCOC(=O)CS(=O)(=O)c1nc(-c2ccccc2)cc(C(F)(F)F)n1	none
COc1ccc(Br)cc1CNC(=O)C1CCN(S(=O)(=O)N2CCCC2)CC1	PMK inhibit 30
COC(=O)C(C)Sc1nc(-c2ccc(OC)cc2)nc2c1c(=O)n(C)c(=O)n2C (stereo unspecified)	Autofluor 339 3.6
CCOC(=O)C1CCN(C(=O)c2cc3cc4cc(OC)ccc4nc3o2)CC1	Autofluor 339 5.1 (not shown: Spn DPM-DC inh)
COc1ccc(OC)c2[nH]c(=O)c(CCNC(=O)c3ccc(Br)o3)cc12	none
COc1ccc(CCNC(=O)CC2Nc3ccccc3NC2=O)cc1OC (stereo unspecified)	none
CN(C)C(CNc1nnnn1-c1ccccc1)c1ccco1 (stereo unspecified)	none
Cc1cc(=O)oc2cc(OCC(O)CN3CCc4ccccc4C3)ccc12 (stereo unspecified)	Autofluor 339 4.2 (not shown: Spn DPM-DC inh)
CCOC(=O)N1CCN(C(=O)c2cc(C)c3c(C)nn(-c4ccccc4)c3n2)CC1	none
COC(=O)C1=C(C)NC2=C(C(=O)CCC2)C1c1ccsc1 (stereo unspecified)	none
COCCn1nnnc1SCC(=O)c1ccccc1	none
CCc1c(C)sc(NC(=O)c2cc(-c3cc(OC)ccc3OC)on2)c1C#N	Autofluor 339 5.06 (not shown: Spn DPM-DC inh)
CC1(C)Cc2c(C#N)c(NCCc3ccccc3)nc(-c3ccco3)c2CO1	Autofluor 339 2.3 (not shown: Spn DPM-DC inh)
CC1(C)Cc2c(c(N3CCOCC3)nc3sc(-c4ccc(C(=O)O)o4)c(N)c23)CO1	Autofluor 339 3.84 (not shown: Spn DPM-DC inh)
CCOC(=O)CNC(=O)c1cnn2cccnc12	Autofluor 339 2.3
COc1ccc2nc3c(cc2c1)c(NC(=O)c1cccs1)nn3CC(C)C	Autofluor 339 3.7 (not shown: Spn DPM-DC inh)
CCN1CCN(C(=O)Nc2cccc3ccccc23)CC1	none
CCN(CC)CCNc1ncnc2c1[nH]c1ccc(OC)cc12	Autofluor 339 2.4 (not shown: Spn DPM-DC inh)
COc1ccc(C2(O)CC3CCC(C2)N3c2nc(C)cc(C)c2C#N)cc1 (stereo unspecified)	Autofluor 339 2.8
COc1ccc2[nH]c(=O)c(CN(C(=O)C3CCCO3)c3cccc(C)c3)cc2c1 (stereo unspecified)	Autofluor 339 2.35
O=C1Nc2ccc(NS(=O)(=O)c3cccs3)c3cccc1c23	none
Cc1ccc2cc3cc(C(=O)NCc4ccco4)oc3nc2c1	Autofluor 339 4.6 (not shown: Spn DPM-DC inh)
Cc1ccccc1Cc1c(C)nc2c(C(=O)N3CCN(Cc4ccc5c(c4)OCO5)CC3)cnn2c1C	Autofluor 339 2.3, Spn DPM-DC inh active
CCOc1ccc(CCNC(=O)C2CCCN(c3nn4c(=O)cc(C)nc4s3)C2)cc1 (stereo unspecified)	none
Cc1ccc(C2C(C#N)=C(N)Oc3nc(-c4ccccc4)[nH]c32)o1 (stereo unspecified)	none
CCOc1ccc(Nc2nc(Cc3nnc(SCC(N)=O)o3)cs2)cc1	PMK inhibit 28
Cc1ccc(-c2csc3nnc(SCC(=O)N4CCN(Cc5ccccc5)CC4)n23)cc1	none
O=C(OCc1cc(Cl)ccc1OC(F)F)c1cc(S(=O)(=O)O)ccc1O	Autofluor 339 2.1 (not shown: Spn DPM-DC inh)
Cc1cc(C)n2nc(SCc3cc(=O)n4c(C)cccc4n3)nc2n1	PMK inhibit 28
